In assay [1] the test system is XIP peptide (Xip251-270) binding. Briefly: small-molecule binders of XIP peptide, primary screen, biochemical, small-molecule microarray, fluorescence 635/667 nm, 0.1 µg/mL protein (AID 1182). Particulars: fluorescent protein binding, 635 nm, higher = more signal, called active from +8 up or from −8 down.
Another assay concerns XIP peptide (Xip251-270). Briefly: small-molecule binders of XIP peptide, primary screen, biochemical, small-molecule microarray, fluorescence 635/667 nm, 0.5 µg/mL protein (AID 1183). The note with it: small-molecule microarray binding, fluorescence 635 nm; higher = more signal.
A short description of assay [2]: Plasmodium falciparum growth inhibition, primary screen, strain 3D7, DAPI fluorescence, 100 nL (AID 1184).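 Note: parasites grown inside human red blood cells in medium with human serum.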 The note with it: P. falciparum 3D7 growth, 3 d, higher = more signal.
For assay [3], the target named is Homeobox protein Hox-A13 (Mus musculus) (UniProt Q62424). Briefly: inhibitors of HoxA13-DNA binding, primary screen, biochemical, fluorescence polarization, labeled oligonucleotide (AID 1185). The note with it: 15 min, higher = more signal, called active from +8 up or from −8 down. In general terms: Fluorescence polarisation rises when a labelled molecule tumbles more slowly, as on binding a larger partner.
Sequence of Homeobox protein Hox-A13 (Mus musculus) (Q62424 whole entry, looked up): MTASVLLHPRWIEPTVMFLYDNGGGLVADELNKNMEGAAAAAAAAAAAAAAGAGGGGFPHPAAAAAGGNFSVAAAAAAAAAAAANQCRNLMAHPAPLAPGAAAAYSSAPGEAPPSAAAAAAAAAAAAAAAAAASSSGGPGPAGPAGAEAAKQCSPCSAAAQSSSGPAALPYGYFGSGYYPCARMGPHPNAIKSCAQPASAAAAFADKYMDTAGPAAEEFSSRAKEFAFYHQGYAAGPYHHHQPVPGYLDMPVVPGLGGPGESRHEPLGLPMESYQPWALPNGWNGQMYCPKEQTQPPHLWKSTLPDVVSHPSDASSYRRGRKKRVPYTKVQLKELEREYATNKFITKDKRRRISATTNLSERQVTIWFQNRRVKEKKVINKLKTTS

The nature of assay [4]: inhibitors of hydroxyurea-induced Chk1 phosphorylation, primary screen, imaging, HeLa, phospho-Chk1 antibody, percent positive cells (AID 1186). The note with it: hydroxyurea-induced phospho-Chk1 immunofluorescence imaging, higher = more signal.
The nature of assay [5]: inhibitors of hydroxyurea-induced Chk1 phosphorylation, primary screen, imaging, HeLa, phospho-Chk1 nuclear intensity (AID 1187). Particulars: hydroxyurea-induced phospho-Chk1 immunofluorescence imaging, higher = more signal.

Structures are written as SMILES. Activity calls are given as the source filed them. Unless noted, the rule behind the calls is not given here.

Regarding `O=C1C2C=CC(C(O)C3CCCCC3)N(n3cnnc3)C2C(=O)N1Cc1ccccc1` (centres undefined), the composite z-score was 0.534 (inactive) in assay [1] and -0.0061 in the assay with XIP peptide (Xip251-270). Also, the z-score in assay [2] is -0.902; in assay [3], -1.8 (inactive); in assay [4], 0.359 (inactive); in assay [5], -0.394 (inactive).
For `COc1cc(OC)c(C(O)C2C=CC3C(=O)N(c4ccccc4)C(=O)C3N2Nc2ccc(C(C)C)cc2)cc1Br` (centres undefined), the figures for the composite z-score (in assay [1]; in the assay with XIP peptide (Xip251-270)) were 0.242 (inactive) and 0.785, respectively. The z-score in assay [2] was -0.0986; in assay [3], -1.37 (inactive); in assay [4] it was -0.78 (inactive); in assay [5], -0.639 (inactive).
On to `COCCCNC(=O)[C@@]1(CCC(=O)OC(C)(C)C)COC(c2ccc(OCCCO)cc2)=N1`, for which the figures for the composite z-score (in assay [1]; in the assay with XIP peptide (Xip251-270)) were 0.192 (inactive) and 0.732, respectively. In addition, the z-score in assay [2] was -0.547; in assay [3], -5.74 (inactive); in assay [4] it was -0.0385 (inactive); in assay [5], 0.304 (inactive).
`C=CCC(OC(C)=O)[C@@H]1[C@@H](N(Cc2ccc(-c3ccccc3)cc2)C(=O)c2cccc3ccccc23)c2cc(OCCCO)ccc2N1C(=O)Cc1ccc(OC)cc1` (some centres undefined): the composite z-score in assay [1] was 0.15 (inactive); with XIP peptide (Xip251-270) it was -0.686. Further, the z-score is -1.38 in assay [2], -1.88 (inactive) in assay [3], -0.066 (inactive) in assay [4] and 0.0017 (inactive) in assay [5].
Regarding `CCCN1C(=O)[C@@]2(c3ccc([N+](=O)[O-])cc3)CC(=O)N(CC34CC5CC(CC(C5)C3)C4)[C@@H]2c2ccc(CO)cc21`, the results for the composite z-score (in assay [1]; in the assay with XIP peptide (Xip251-270)) were -0.349 (inactive) and 0.483, respectively. Further, the z-score in assay [2] was 0.877; in assay [3], -1.71 (inactive); in assay [4], 0.177 (inactive); in assay [5], -0.16 (inactive).
As to `COc1ccc([Si](C)(C)[C@@H]2[C@@H](CC(=O)N3Cc4ccccc4C[C@H]3CO)O[C@]3(C(=O)N(Cc4ccc(N5CCOC5=O)cc4)c4ccccc43)[C@H]2C)cc1`, the results for the composite z-score (in assay [1]; in the assay on XIP peptide (Xip251-270)) were 2.28 (inactive) and 0.83, respectively. Further, the z-score in assay [2] is -1.82; in assay [3], -1.43 (inactive); in assay [4] it was -0.262 (inactive); in assay [5], -0.106 (inactive).
On to `CCOC(=O)C1=CC[C@@H](c2ccc(OC)cc2)N(S(=O)(=O)c2ccc(C)cc2)[C@H]1CC`, for which the composite z-score in assay [1] is 0.441 (inactive); in the assay with XIP peptide (Xip251-270), 0.463. Further, the z-score is -2.03 in assay [2], -0.507 (inactive) in assay [3], -0.819 (inactive) in assay [4] and -0.599 (inactive) in assay [5].
For `COC(=O)C1(Cc2ccccc2)C=C2C(=C(C)C(=O)C2C)CN1` (centres undefined), the composite z-score in assay [1] was -0.217 (inactive); in the assay with XIP peptide (Xip251-270) it was 0.943. Further, the z-score in assay [2] was 0.235; in assay [3] it was -5.82 (inactive); in assay [4], 0.0869 (inactive); in assay [5], 0.244 (inactive).
For the molecule `CN(C)CCCC[C@@H]1NC(=O)[C@@H]2C[C@H](C(=O)NCCCCCN)[C@H](c3cccc(OCCO)c3)N2C1=O`, the figures for the composite z-score (in assay [1]; in the assay on XIP peptide (Xip251-270)) were 1.14 (inactive) and 0.898, respectively. The z-score in assay [2] is -0.0568; in assay [3], -1.29 (inactive); in assay [4], -0.523 (inactive); in assay [5], 0.0431 (inactive).
As to `O=C1C2C=CC(C(O)c3c(F)cccc3Cl)N(Nc3ccc([N+](=O)[O-])cc3)C2C(=O)N1c1ccccc1` (centres undefined), the composite z-score in assay [1] is 1.03 (inactive); with XIP peptide (Xip251-270), 0.878. The z-score was -0.545 in assay [2], -3.05 (inactive) in assay [3], 0.982 (inactive) in assay [4] and 1.09 (inactive) in assay [5].
On to `COCCOC(=O)N1C(=O)[C@@]2(c3ccccc31)[C@H](c1ccc(O)cc1)N1[C@H](c3ccccc3)[C@H](c3ccccc3)OC(=O)[C@H]1[C@@H]2C(=O)N1CCCCCCC1`, for which the composite z-score was 4.66 (inactive) in assay [1] and 0.91 in the assay with XIP peptide (Xip251-270). Also, the z-score in assay [2] is -1.01; in assay [3] it was 0.899 (inactive); in assay [4], -0.0437 (inactive); in assay [5], 0.157 (inactive).
Consider `CCOC(=O)C[C@H]1[C@H](OC(=O)c2ccccc2-c2ccccc2)[C@@H](NC(=O)C2CCCCC2)c2cc(OCCCO)ccc2N1C(=O)c1ccc2ccccc2n1`, for which the composite z-score was 0.181 (inactive) in assay [1] and 0.727 in the assay with XIP peptide (Xip251-270). Besides, the z-score in assay [2] was 0.433; in assay [3], -3.33 (inactive); in assay [4], 0.0664 (inactive); in assay [5], -0.108 (inactive).
Consider `COC(=O)C[C@H]1O[C@@]2(C[C@@H]1[Si](C)(C)C)C(=O)N(C)c1ccccc12`, for which the values for the composite z-score (in assay [1]; in the assay on XIP peptide (Xip251-270)) were -0.227 (inactive) and -0.186, respectively. Further, the z-score is 0.357 in assay [2], -0.91 (inactive) in assay [3], -0.597 (inactive) in assay [4] and -0.0422 (inactive) in assay [5].
With `CC(=O)NCCCC[C@@H]1NC(=O)[C@H]2C[C@@H](C(=O)NCCCCCCNC(=O)CS)[C@@H](c3cccc(OCCO)c3)N2C1=O`, the values for the composite z-score (in assay [1]; in the assay on XIP peptide (Xip251-270)) were 2.82 (inactive) and 0.349, respectively. Besides, the z-score was 0.287 in assay [2], -4.38 (inactive) in assay [3], 0.0478 (inactive) in assay [4] and 1.23 (inactive) in assay [5].

The record behind these values is PubChem BioAssay.
